Most compounds without a hit are left out; they make up all but 3.6% or so of the library.
esBAF inh – Bmi1 luciferase reporter increase in mESCs, primary screen, esBAF inhibitor project, mouse ES cells, Bmi1 luciferase knock-in, single point | 24 h; 100% = twice the neutral-well signal | reporter increase, % at 12.5 µM | hit rate 2% among 350,000 | AID 602393, 2012; in the data active = activation above about 40%;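 also: 0% = median of the plate's neutral control wells and 100% = double that signal; a rise in the Bmi1 reporter signal indicates esBAF inhibition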
MITF TRPM1 HTS – activators of MITF-driven TRPM1 promoter reporter, primary screen, cell-based, SK-MEL-5, luciferase, single point; SK-MEL-5 TRPM1-promoter luciferase, 24 h; % of positive control, neutral wells = 0; activation, % at 12.5 µM; hit rate 0.75% among 300,000; AID 588334, 2011;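 active = mean activation of at least 80% with every replicate also reaching 80%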;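 also: 0% = neutral control wells and 100% = parthenolide positive control wells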
A3G deaminase – APOBEC3G DNA deaminase inhibitors, primary screen, biochemical, fluorescence, single-stranded DNA substrate, uHTS; DNA dC->dU-editing enzyme APOBEC-3G (Homo sapiens), Q9HC16; AID 493012, 2011; hit rate 0.28% among 330,000; recombinant A3G, ssDNA deamination FAM/TAMRA fluorescence; inhibition, % at 20 µM;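 active = inhibition of at least 40% at 20 µM, with no more than 30% in the related APOBEC3A deaminase screen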;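 also: plate controls were DMSO wells with A3G for no effect and wells lacking A3G enzyme for full effect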
PHOSPHO1 block – PubChem AID 1565. Phosphoethanolamine/phosphocholine phosphatase (Homo sapiens), Q8TCT1. recombinant PHOSPHO1, absorbance phosphatase assay. inhibition, % at 13.3 µM. hit rate 1.1% among 290,000; in the data active = inhibition above about 60%
Target sequence (Q8TCT1 whole entry, looked up): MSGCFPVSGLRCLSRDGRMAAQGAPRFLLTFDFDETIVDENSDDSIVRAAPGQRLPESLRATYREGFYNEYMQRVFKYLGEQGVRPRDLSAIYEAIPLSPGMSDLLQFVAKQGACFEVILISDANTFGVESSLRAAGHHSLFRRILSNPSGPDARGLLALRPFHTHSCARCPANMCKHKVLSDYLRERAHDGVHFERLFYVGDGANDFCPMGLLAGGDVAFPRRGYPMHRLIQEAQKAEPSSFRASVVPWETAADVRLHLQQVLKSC
Wnt bcat act – Wnt/beta-catenin pathway activators, primary screen, cell-based, plate reader, single point | hit rate 1.2% among 300,000 | AID 743398, 2014 | Wnt/beta-catenin reporter cell assay, activator | activation, % at 9.35 µM; in the data active = activation above about 30%, passing the limit was not always enough;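 also: 0% = neutral control wells and 100% = positive control wells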
A3A deaminase – APOBEC3A ssDNA deaminase inhibitors, primary screen, selectivity assay for APOBEC3G inhibitor project, biochemical, FAM/TAMRA oligo cleavage fluorescence | DNA dC->dU-editing enzyme APOBEC-3A (Homo sapiens), P31941 | hit rate 0.41% among 330,000 | inhibition, % at 20 µM | AID 493011, 2011 | recombinant A3A, FAM/TAMRA ssDNA deamination fluorescence;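 active = at least 40% inhibition at 20 µM here, with at most 30% in a related deaminase screen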;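 also: plate controls were A3A with DMSO for no effect and wells lacking A3A enzyme for full effect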
Target sequence (P31941 whole entry, looked up): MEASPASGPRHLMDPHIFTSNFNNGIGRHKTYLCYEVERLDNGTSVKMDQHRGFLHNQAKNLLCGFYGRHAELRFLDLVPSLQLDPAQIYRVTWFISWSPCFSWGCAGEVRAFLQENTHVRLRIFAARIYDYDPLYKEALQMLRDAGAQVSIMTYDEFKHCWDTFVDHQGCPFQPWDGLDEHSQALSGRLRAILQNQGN
* hit, by the source's call.

Results for COc1ccc(NC(=O)Nc2ccc(F)c(Cl)c2)cc1 ?
MITF TRPM1 HTS: 127.1*; A3G deaminase: -6.1; PHOSPHO1 block: 8.0; Wnt bcat act: 44.6*; A3A deaminase: -1.5

What do the screens show for `COc1ccc(NC(=O)COc2ccc(C)nc2[N+](=O)[O-])cc1S(N)(=O)=O`?
esBAF inh: -7.0; MITF TRPM1 HTS: -6.1; A3G deaminase: -3.2; Wnt bcat act: -1.0; A3A deaminase: -0.7

What do the screens show for `CO[C@@H](CN(C)S(=O)(=O)c1ccc(Cl)cc1)[C@H](C)CN(Cc1ccccc1Cl)[C@@H](C)CO`?
esBAF inh: 1.7

How did CC1CCC/C(=C\Nc2ccc3c(c2)OCO3)C1=O (stereo not given) do in these assays?
esBAF inh: 15.6; MITF TRPM1 HTS: 27.9; A3G deaminase: 4.4; PHOSPHO1 block: 81.4*; Wnt bcat act: -1.1; A3A deaminase: 8.1

How did COc1ccc(-c2noc(C3CCCN(C(=O)Nc4ccccc4)C3)n2)cc1 (stereo not given) do in these assays?
esBAF inh: 59.1*; MITF TRPM1 HTS: 3.5; A3G deaminase: -11.4; PHOSPHO1 block: 21.6; Wnt bcat act: -0.5; A3A deaminase: -3.5

Results for CCCn1c(C)cc(C(=O)CN2C(=O)NC3(CCCCCC3)C2=O)c1C ?
esBAF inh: 54.3*; Wnt bcat act: 29.4

Results for COC(=O)CSC(C(=O)Nc1ccc(C)c(C)c1)c1ccccc1 (stereo not given) ?
esBAF inh: -1.3; MITF TRPM1 HTS: 28.5; A3G deaminase: -7.3; PHOSPHO1 block: 1.5; Wnt bcat act: 34.8*; A3A deaminase: 0.5

What do the screens show for `Cn1cnc2c1c(=O)n(Cc1ccccc1)c(=O)n2C`?
esBAF inh: 0.7; A3G deaminase: -2.9; PHOSPHO1 block: -9.3; Wnt bcat act: 32.0*; A3A deaminase: -3.1

What do the screens show for `O=C(c1c(F)cccc1F)N1CCCC(c2nc(-c3cccs3)no2)C1` (stereo not given)?
esBAF inh: 80.8*; MITF TRPM1 HTS: 47.8; A3G deaminase: -11.2; PHOSPHO1 block: 31.0; Wnt bcat act: 13.1; A3A deaminase: -3.1

What do the screens show for `Cc1ccc(S(=O)(=O)N(C)CC(=O)N2CCCCCCC2)cc1`?
esBAF inh: -7.7; MITF TRPM1 HTS: 1.6; A3G deaminase: -5.2; Wnt bcat act: 4.6; A3A deaminase: 0.4

How did NS(=O)(=O)c1ccc2nc(NC(=O)Nc3ccccc3F)sc2c1 do in these assays?
esBAF inh: 12.0; MITF TRPM1 HTS: 68.4; A3G deaminase: -5.6; PHOSPHO1 block: 10.8; Wnt bcat act: 42.9*; A3A deaminase: 0.3

Results for COc1cc(Cl)ccc1OCc1cc(C(=O)N(C)CC2CCCCO2)no1 (stereo not given) ?
esBAF inh: 69.7*; MITF TRPM1 HTS: 49.9; A3G deaminase: -0.8; PHOSPHO1 block: -28.1; Wnt bcat act: 40.3*; A3A deaminase: -1.0

Results for COc1ccc(Nc2ncnc3ccccc23)cc1 ?
esBAF inh: 29.2; MITF TRPM1 HTS: 96.8*; A3G deaminase: 1.3; PHOSPHO1 block: 1.0; Wnt bcat act: 18.2; A3A deaminase: 5.6

How did COc1ccccc1NC(=O)Nc1nc(CC(=O)Nc2ccc(N(C)C)cc2)cs1 do in these assays?
esBAF inh: 50.9*; MITF TRPM1 HTS: 14.6; A3G deaminase: -5.1; Wnt bcat act: 5.0; A3A deaminase: -1.6

Results for O=C(NCCc1ccccc1)c1c[nH]c2c(F)cccc2c1=O ?
esBAF inh: 38.1; A3G deaminase: -9.8; Wnt bcat act: 4.3; A3A deaminase: -4.8

How did COC(=O)c1c(-c2ccccc2)csc1NC(=O)c1ccco1 do in these assays?
esBAF inh: 97.6*; MITF TRPM1 HTS: 105.4*; A3G deaminase: -9.2; PHOSPHO1 block: 7.6; A3A deaminase: -1.0

What do the screens show for `COc1ccccc1NC(=O)C(=O)Nc1ccccn1`?
esBAF inh: 35.0; MITF TRPM1 HTS: 47.1; A3G deaminase: -5.2; PHOSPHO1 block: 17.9; Wnt bcat act: 36.2*; A3A deaminase: -5.9

Results for O=C(c1cc(COc2ccc(F)c(F)c2)on1)N1CCSCC1 ?
esBAF inh: 51.0*; MITF TRPM1 HTS: 55.4; A3G deaminase: -1.5; PHOSPHO1 block: 17.8; Wnt bcat act: 12.0; A3A deaminase: -0.7

How did Cc1cc2nn(-c3ccc(Cl)cc3)nc2cc1N do in these assays?
MITF TRPM1 HTS: 23.0; A3G deaminase: -0.2; PHOSPHO1 block: -18.7; Wnt bcat act: 33.2*; A3A deaminase: -1.3

How did CCCNC(=O)N(C)C[C@@H]1Oc2cc(C#Cc3cccc(F)c3)ccc2S(=O)(=O)N([C@H](C)CO)C[C@H]1C do in these assays?
esBAF inh: 6.3

How did COc1ccccc1C(=O)N(C)c1nnc(-c2ccccc2)s1 do in these assays?
esBAF inh: 49.2*; MITF TRPM1 HTS: 63.4; A3G deaminase: -6.3; PHOSPHO1 block: -1.3; Wnt bcat act: 39.8*; A3A deaminase: -3.7

Results for S=C(NCCC1=CCCCC1)Nc1ccc(Cl)cc1 ?
esBAF inh: 64.4*; MITF TRPM1 HTS: 53.7; A3G deaminase: 5.2; PHOSPHO1 block: 0.6; Wnt bcat act: 10.5; A3A deaminase: -1.8

How did Cc1noc(C)c1NC(=O)Nc1ccc2c(c1)C(=O)N([C@H](C)CO)C[C@H](C)[C@H](CN(C)C)OCCCC[C@H](C)O2 do in these assays?
esBAF inh: 0.9

How did C[C@@H]1CN([C@H](C)CO)S(=O)(=O)c2ccc(-c3ccc(C(=O)N(C)C)cc3)cc2O[C@@H]1CN(C)Cc1ccccc1C(=O)O do in these assays?
esBAF inh: 3.9

Results for COc1ccccc1CNc1nc2cc(-c3sccc3C)sc2c(=O)n1C ?
esBAF inh: 65.8*; Wnt bcat act: 37.7*

Results for COc1ccc(NC(=O)c2ccc(-c3ccc(C(C)=O)cc3)o2)cn1 ?
esBAF inh: 44.9*; MITF TRPM1 HTS: 34.5; A3G deaminase: 9.5; Wnt bcat act: 9.6; A3A deaminase: 35.5

Results for O=C(Nc1ccccc1N1CCN(c2ccc(F)cc2)CC1)c1ccccc1 ?
esBAF inh: -17.1; MITF TRPM1 HTS: 2.4; A3G deaminase: -2.9; PHOSPHO1 block: -40.4; Wnt bcat act: -4.1; A3A deaminase: 0.1

What do the screens show for `COCCNC(=O)C[C@H]1C[C@@H]2c3cc(NC(=O)Nc4ccc(F)cc4)ccc3O[C@@H]2[C@@H](CO)O1`?
esBAF inh: 2.9

Results for O=C(NCc1ccc(F)cc1)[C@@H]1[C@@H](CO)[C@@H]2Cn3c(cccc3=O)[C@@H]2N1Cc1ccccn1 ?
esBAF inh: -3.3

What do the screens show for `C[C@H]1CN([C@@H](C)CO)C(=O)c2cccc(NC(=O)c3cnccn3)c2O[C@H]1CN(C)C(=O)Nc1cccc2ccccc12`?
esBAF inh: -5.3

Results for Cc1ccc(Nc2nc(N)nc(CC#N)n2)cc1 ?
esBAF inh: 69.5*; MITF TRPM1 HTS: 70.9; A3G deaminase: -3.0; PHOSPHO1 block: 2.1; A3A deaminase: -1.1

Screens from PubChem.
